From the supplement of paper PMC10849652
About 7,900 targets were measured; listed, in parts, are those with a hit and a random draw of the rest. About 0.6% of all pairs of compound and target were hits.

Experiments:
Experiment in all cases: log2 fold change, soluble protein after heating vs DMSO (PISA); higher = thermal stabilisation; K562 cells, 10 uM, 30 min; active = over 0.2 and 3.5 SD of the protein, either way, in both replicates (recomputed)
[1] = compound: CC1=C(C=C(C=C1)NC(=O)C2=CC(=CC=C2)C(C)(C)C#N)NC3=CC4=C(C=C3)N=CN(C4=O)C
Method in brief: (§1)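 Values are thermal stability changes relative to control samples and are taken from duplicates. They are stated as log2 fold changes. Before quantification by TMTpro 16plex LC-MS/MS with equalised channel sums, K562 cells at 2×10^6 cells/mL were treated with 10 μM compound for 30 min, heated in aliquots for 3 min across 48°C-58°C, pooled, extracted in PBS with 0.5% NP-40 at 4°C, and centrifuged at 21,000xg for 90 min to give the soluble supernatant.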

[2] = compound: CC1=C(C=C(C=C1)NC(=O)C2=CC(=CC=C2)N(C)C)NC(=O)C3=CC=C(C=C3)O
Method in brief: as §1

[3] = compound: CC1=CC=C(C=C1)SC2=C3C=C(SC3=CN=C2)C(=O)N
Method in brief: as §1

[4] = compound: CC1=NC(=CC=C1)C2=C(N=C(N2)C(C)(C)C)C3=CC4=NC=CN=C4C=C3
Method in brief: as §1

Nexturastat A = compound: CCCCN(Cc1ccc(C(=O)NO)cc1)C(=O)Nc1ccccc1 [Nexturastat A]
Method in brief: as §1

vemurafenib = compound: CCCS(=O)(=O)Nc1ccc(F)c(C(=O)c2c[nH]c3ncc(-c4ccc(Cl)cc4)cc23)c1F [vemurafenib]
Method in brief: as §1

[5] = compound: CCCS(=O)(=O)Nc1ccc(F)c(C(=O)c2c[nH]c3ncc(Cl)cc23)c1F
Method in brief: as §1

[6] = compound: CCCc1cc(C)[nH]c(=O)c1CNC(=O)c1cc(-c2ccnc(N3CCN(C)CC3)c2)cc2c1cnn2C(C)C
Method in brief: as §1

givinostat = compound: CCN(CC)Cc1ccc2cc(COC(=O)Nc3ccc(C(=O)NO)cc3)ccc2c1 [givinostat]
Method in brief: as §1

barasertib = compound: CCN(CCCOc1ccc2c(Nc3cc(CC(=O)Nc4cccc(F)c4)[nH]n3)ncnc2c1)CCOP(=O)(O)O [barasertib]
Method in brief: as §1

[7] = compound: CC[C@@H]1C(=O)N(C)c2cnc(Nc3ccc(C(=O)NC4CCN(C)CC4)cc3OC)nc2N1C1CCCC1
Method in brief: as §1

volasertib = compound: CC[C@@H]1C(=O)N(C)c2cnc(Nc3ccc(C(=O)N[C@H]4CC[C@H](N5CCN(CC6CC6)CC5)CC4)cc3OC)nc2N1C(C)C [volasertib]
Method in brief: as §1

[8] = compound: CC[C@H](C)N1C=C(C2=C(C=C(C=C21)C3=CN=C(C=C3)N4CCNCC4)C(=O)NCC5=C(C=C(NC5=O)C)C)C
Method in brief: as §1

epoxomicin = compound: CC[C@H](C)[C@@H](C(=O)N[C@@H]([C@@H](C)O)C(=O)N[C@@H](CC(C)C)C(=O)[C@]1(CO1)C)NC(=O)[C@H]([C@@H](C)CC)N(C)C(=O)C [epoxomicin]
Method in brief: as §1

[9] = compound: CCn1c(C(=O)N(C2CC2)C2CC2)cc2c3c(ncn3C)c(Nc3cc(C)n(C)n3)nc21
Method in brief: as §1

[10] = compound: CCn1cc(-c2ccnc3[nH]c(-c4cccc(CN(C)C)c4)cc23)c(-c2ccc(NC(=O)N(C)C)cc2)n1
Method in brief: as §1

[11] = compound: CN(C)CC(=O)Nc1ccc2[nH]c(=O)c3ccccc3c2c1
Method in brief: as §1

rosiglitazone = compound: CN(CCOC1=CC=C(C=C1)C[C@H]2C(=O)NC(=O)S2)C3=CC=CC=N3 (racemic) [rosiglitazone]
Method in brief: as §1

[12] = compound: CN1C2=C(C3=C1C(=O)N(N=C3)CC4=CC(=CC=C4)N)SC(=C2)S(=O)C
Method in brief: as §1

[13] = compound: CN1CCC(CNc2ccc3ncc(-c4cccc(OC(F)(F)F)c4)n3n2)CC1
Method in brief: as §1

Measured: log2 fold change

VPS41 (UniProt P49754)
Chain of UniProt P49754 (P49754 whole entry, looked up): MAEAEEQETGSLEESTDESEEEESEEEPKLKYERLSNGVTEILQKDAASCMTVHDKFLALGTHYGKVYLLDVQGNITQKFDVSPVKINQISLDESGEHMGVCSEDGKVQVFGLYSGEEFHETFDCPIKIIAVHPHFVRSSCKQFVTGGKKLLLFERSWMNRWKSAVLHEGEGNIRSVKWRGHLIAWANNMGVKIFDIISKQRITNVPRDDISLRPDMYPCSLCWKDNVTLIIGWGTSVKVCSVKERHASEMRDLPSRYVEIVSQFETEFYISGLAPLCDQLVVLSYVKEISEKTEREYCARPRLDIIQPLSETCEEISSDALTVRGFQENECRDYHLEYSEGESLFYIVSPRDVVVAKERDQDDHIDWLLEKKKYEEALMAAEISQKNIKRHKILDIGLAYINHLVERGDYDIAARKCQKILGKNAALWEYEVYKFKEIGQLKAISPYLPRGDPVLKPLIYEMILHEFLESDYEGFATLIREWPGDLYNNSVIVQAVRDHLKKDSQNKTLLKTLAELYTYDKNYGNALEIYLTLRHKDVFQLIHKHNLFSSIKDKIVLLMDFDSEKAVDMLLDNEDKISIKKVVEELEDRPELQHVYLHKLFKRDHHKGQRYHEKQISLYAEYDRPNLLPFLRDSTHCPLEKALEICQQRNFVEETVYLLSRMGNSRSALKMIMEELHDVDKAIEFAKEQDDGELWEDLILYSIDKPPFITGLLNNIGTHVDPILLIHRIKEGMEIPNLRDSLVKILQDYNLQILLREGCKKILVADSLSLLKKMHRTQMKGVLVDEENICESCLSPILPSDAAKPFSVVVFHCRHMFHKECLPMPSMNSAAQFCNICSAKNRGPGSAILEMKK
active: [13] -0.25
inactive: [1] 0.015 | [2] 0.003 | [3] 0.004 | [4] -0.028 | Nexturastat A 0.108 | vemurafenib -0.051 | [5] 0.025 | [6] -0.03 | givinostat -0.013 | barasertib -0.02 | [7] -0.214 | volasertib -0.309 | [8] 0.02 | epoxomicin -0.038 | [9] -0.005 | [10] -0.106 | [11] -0.004 | rosiglitazone 0.066 | [12] 0.054

TPM2 (UniProt P07951)
inactive: [1] 0.048 | [2] -0.019 | [3] -0.047 | [4] 0.212 | Nexturastat A -0.138 | vemurafenib 0.03 | [5] 0.001 | [6] 0.405 | givinostat -0.011 | barasertib 0.04 | [7] -0.07 | volasertib 0.173 | [8] 0.069 | epoxomicin 0.287 | [9] 0.023 | [10] -0.04 | [11] -0.057 | rosiglitazone -0.024 | [12] -0.023 | [13] 0.118

USO1 isoform 2 (UniProt O60763)
inactive: [1] 0.009 | [2] -0.013 | [3] 0.02 | [4] 0.038 | Nexturastat A -0.029 | vemurafenib 0.063 | [5] 0.062 | [6] -0.018 | givinostat 0 | barasertib 0.031 | [7] -0.108 | [8] 0.025 | epoxomicin 0.043 | [9] 0.001 | [10] -0.018 | [11] 0.015 | rosiglitazone 0.044 | [12] -0.059 | [13] -0.111
active: volasertib -0.254

WDR11 (UniProt Q9BZH6)
inactive: [1] -0.004 | [2] 0.057 | [3] -0.008 | [4] -0.016 | Nexturastat A -0.097 | vemurafenib -0.089 | [5] -0.084 | [6] -0.105 | givinostat 0.035 | barasertib 0.034 | [7] 0.079 | volasertib 0.031 | [8] -0.183 | epoxomicin 0 | [9] 0.062 | [10] 0.089 | [11] -0.061 | rosiglitazone 0.08 | [12] 0.009 | [13] -0.131

UHRF1BP1 (UniProt Q6BDS2)
inactive: [1] -0.068 | [2] -0.039 | [3] -0.012 | [4] -0.011 | Nexturastat A 0.043 | vemurafenib -0.035 | [5] -0.043 | [6] -0.022 | givinostat -0.012 | barasertib -0.009 | [7] 0.137 | volasertib 0.131 | [8] 0.036 | epoxomicin -0.067 | [9] -0.013 | [10] -0.105 | [11] 0.012 | rosiglitazone 0.019 | [12] -0.09
active: [13] 0.211

UBE2E3 (UniProt Q969T4)
Chain of UniProt Q969T4 (Q969T4 whole entry, looked up): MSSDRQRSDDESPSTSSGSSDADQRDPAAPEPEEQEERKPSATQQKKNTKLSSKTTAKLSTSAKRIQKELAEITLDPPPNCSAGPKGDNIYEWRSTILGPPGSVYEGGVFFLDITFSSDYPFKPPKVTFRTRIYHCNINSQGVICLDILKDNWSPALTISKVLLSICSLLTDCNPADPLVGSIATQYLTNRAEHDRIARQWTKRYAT
inactive: [1] 0.028 | [2] -0.059 | [3] 0.053 | [4] 0.08 | Nexturastat A -0.098 | vemurafenib -0.013 | [5] 0.08 | [6] 0.022 | givinostat 0.116 | barasertib 0.013 | [7] -0.124 | [8] -0.008 | epoxomicin -0.052 | [9] 0.051 | [10] -0.11 | [11] 0.022 | rosiglitazone 0.059 | [12] -0.005 | [13] -0.24
active: volasertib -0.377

VPS39 (UniProt Q96JC1)
inactive: [1] 0.049 | [2] -0.015 | [3] 0.011 | [4] 0.031 | Nexturastat A 0.014 | vemurafenib 0.041 | [5] 0.059 | [6] -0.029 | givinostat 0.019 | barasertib 0.053 | [7] -0.206 | [8] 0.054 | epoxomicin -0.017 | [9] -0.033 | [10] -0.091 | [11] 0.022 | rosiglitazone 0.044 | [12] 0.008 | [13] -0.187
active: volasertib -0.354

WASH2P (UniProt Q6VEQ5)
inactive: [1] -0.001 | [2] -0.034 | [3] 0.019 | [4] 0 | Nexturastat A 0.139 | vemurafenib 0.03 | [5] -0.01 | [6] 0.026 | givinostat -0.007 | barasertib 0.043 | [7] -0.071 | volasertib -0.163 | [8] 0.024 | epoxomicin 0 | [9] 0.002 | [10] 0.037 | [11] 0.021 | rosiglitazone 0.033 | [12] 0.012 | [13] -0.067

TXNRD1 (UniProt Q16881)
inactive: [1] 0.032 | [2] 0.006 | [3] 0.021 | [4] 0.039 | Nexturastat A -0.051 | vemurafenib 0.024 | [5] 0.007 | [6] -0.035 | givinostat 0.011 | barasertib 0.024 | [7] 0.004 | volasertib 0.05 | [8] 0.006 | epoxomicin 0.054 | [9] -0.032 | [10] -0.049 | [11] -0.003 | rosiglitazone 0.067 | [12] -0.096 | [13] -0.006

UFD1 isoform 1 (UniProt Q92890)
Chain of UniProt Q92890 (Q92890 whole entry, looked up): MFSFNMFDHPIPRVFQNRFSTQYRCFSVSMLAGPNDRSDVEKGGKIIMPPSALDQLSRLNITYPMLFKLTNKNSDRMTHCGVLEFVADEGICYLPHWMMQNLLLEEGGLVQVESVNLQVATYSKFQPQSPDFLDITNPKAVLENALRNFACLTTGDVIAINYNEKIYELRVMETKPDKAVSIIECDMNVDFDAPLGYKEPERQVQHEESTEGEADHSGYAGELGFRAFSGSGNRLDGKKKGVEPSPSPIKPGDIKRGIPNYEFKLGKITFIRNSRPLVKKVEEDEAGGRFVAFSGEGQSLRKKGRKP
inactive: [1] 0.02 | [2] -0.025 | [3] 0.037 | [4] 0.106 | Nexturastat A 0.015 | vemurafenib 0 | [5] 0.018 | [6] -0.015 | givinostat 0.032 | barasertib -0.011 | [7] -0.009 | volasertib 0.021 | [8] 0.008 | epoxomicin 0.063 | [9] -0.021 | [10] 0.063 | [11] 0.003 | rosiglitazone 0.008 | [12] -0.045 | [13] -0.015

VRK1 (UniProt Q99986)
inactive: [1] -0.089 | [2] -0.121 | [3] 0.096 | [4] 0.063 | Nexturastat A -0.085 | vemurafenib 0.122 | [5] 0.072 | [6] 0.108 | givinostat 0.046 | barasertib 0.075 | [7] -0.184 | volasertib -0.159 | [8] 0.102 | epoxomicin 0.169 | [9] -0.107 | [10] -0.06 | [11] 0.135 | rosiglitazone 0.105 | [12] -0.028 | [13] -0.03

VTI1B (UniProt Q9UEU0)
Chain of UniProt Q9UEU0 (Q9UEU0 whole entry, looked up): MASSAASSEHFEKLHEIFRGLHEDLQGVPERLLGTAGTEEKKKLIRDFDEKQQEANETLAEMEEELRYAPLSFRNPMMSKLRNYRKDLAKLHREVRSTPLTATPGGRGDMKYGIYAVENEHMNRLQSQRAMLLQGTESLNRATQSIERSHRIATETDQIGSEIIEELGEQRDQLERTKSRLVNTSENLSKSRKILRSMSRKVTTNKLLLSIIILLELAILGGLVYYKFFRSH
active: [13] -0.331
inactive: [1] -0.038 | [2] 0.006 | [3] -0.008 | [4] -0.014 | Nexturastat A 0.036 | vemurafenib -0.03 | [5] 0.009 | [6] -0.034 | givinostat -0.04 | barasertib -0.007 | [7] -0.028 | volasertib -0.066 | [8] -0.037 | epoxomicin -0.057 | [9] 0.036 | [10] -0.018 | [11] -0.009 | rosiglitazone 0.006 | [12] 0.018

UFL1 (UniProt O94874)
inactive: [1] -0.009 | [2] -0.089 | [3] 0.011 | [4] 0.048 | Nexturastat A 0.091 | vemurafenib 0.083 | [5] 0.089 | [6] 0.043 | givinostat 0.08 | barasertib 0.031 | [7] -0.063 | [8] 0.086 | epoxomicin 0.004 | [9] -0.06 | [10] -0.023 | [11] 0.054 | rosiglitazone 0.06 | [12] 0.04 | [13] -0.089
active: volasertib -0.351

XPO6 (UniProt Q96QU8)
Chain of UniProt Q96QU8 (Q96QU8 whole entry, looked up): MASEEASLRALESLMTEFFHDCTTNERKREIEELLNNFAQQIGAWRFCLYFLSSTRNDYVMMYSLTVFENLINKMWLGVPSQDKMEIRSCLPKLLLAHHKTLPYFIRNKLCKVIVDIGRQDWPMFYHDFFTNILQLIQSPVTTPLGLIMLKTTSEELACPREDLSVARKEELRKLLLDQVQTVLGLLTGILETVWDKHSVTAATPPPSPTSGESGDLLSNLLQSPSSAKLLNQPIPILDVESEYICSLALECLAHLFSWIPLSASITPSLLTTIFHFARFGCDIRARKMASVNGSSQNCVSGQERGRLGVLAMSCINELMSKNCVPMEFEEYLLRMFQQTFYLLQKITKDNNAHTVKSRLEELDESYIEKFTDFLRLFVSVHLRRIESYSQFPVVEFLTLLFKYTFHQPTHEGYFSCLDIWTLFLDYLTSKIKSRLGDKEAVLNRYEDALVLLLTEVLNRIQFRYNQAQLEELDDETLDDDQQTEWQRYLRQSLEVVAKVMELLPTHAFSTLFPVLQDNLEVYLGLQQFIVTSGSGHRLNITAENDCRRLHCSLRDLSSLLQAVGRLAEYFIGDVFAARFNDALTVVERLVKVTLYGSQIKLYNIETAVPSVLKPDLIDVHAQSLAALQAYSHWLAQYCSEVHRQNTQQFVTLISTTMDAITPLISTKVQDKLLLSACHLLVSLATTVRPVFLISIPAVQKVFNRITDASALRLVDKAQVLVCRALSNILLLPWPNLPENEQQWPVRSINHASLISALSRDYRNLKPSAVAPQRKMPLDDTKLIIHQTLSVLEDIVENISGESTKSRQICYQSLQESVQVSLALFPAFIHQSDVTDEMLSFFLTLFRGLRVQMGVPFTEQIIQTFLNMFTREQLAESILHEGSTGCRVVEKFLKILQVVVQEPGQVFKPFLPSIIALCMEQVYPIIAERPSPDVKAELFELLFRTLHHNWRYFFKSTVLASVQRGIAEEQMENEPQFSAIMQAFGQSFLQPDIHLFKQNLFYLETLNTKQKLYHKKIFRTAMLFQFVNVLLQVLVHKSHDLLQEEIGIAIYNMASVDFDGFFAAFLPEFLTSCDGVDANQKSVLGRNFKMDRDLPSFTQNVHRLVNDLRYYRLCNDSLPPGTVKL
inactive: [1] 0.008 | [2] -0.221 | [3] 0.041 | [4] -0.369 | vemurafenib 0.082 | [5] 0.13 | [6] 0.028 | givinostat 0.068 | barasertib -0.003 | [7] -0.054 | [8] -0.017 | epoxomicin -0.249 | [9] -0.011 | [10] 0.174 | [11] 0.065 | rosiglitazone 0 | [12] 0.018 | [13] -0.134
active: Nexturastat A 0.767 | volasertib -0.536

TPR (UniProt P12270)
Chain of UniProt P12270 (P12270 whole entry, looked up): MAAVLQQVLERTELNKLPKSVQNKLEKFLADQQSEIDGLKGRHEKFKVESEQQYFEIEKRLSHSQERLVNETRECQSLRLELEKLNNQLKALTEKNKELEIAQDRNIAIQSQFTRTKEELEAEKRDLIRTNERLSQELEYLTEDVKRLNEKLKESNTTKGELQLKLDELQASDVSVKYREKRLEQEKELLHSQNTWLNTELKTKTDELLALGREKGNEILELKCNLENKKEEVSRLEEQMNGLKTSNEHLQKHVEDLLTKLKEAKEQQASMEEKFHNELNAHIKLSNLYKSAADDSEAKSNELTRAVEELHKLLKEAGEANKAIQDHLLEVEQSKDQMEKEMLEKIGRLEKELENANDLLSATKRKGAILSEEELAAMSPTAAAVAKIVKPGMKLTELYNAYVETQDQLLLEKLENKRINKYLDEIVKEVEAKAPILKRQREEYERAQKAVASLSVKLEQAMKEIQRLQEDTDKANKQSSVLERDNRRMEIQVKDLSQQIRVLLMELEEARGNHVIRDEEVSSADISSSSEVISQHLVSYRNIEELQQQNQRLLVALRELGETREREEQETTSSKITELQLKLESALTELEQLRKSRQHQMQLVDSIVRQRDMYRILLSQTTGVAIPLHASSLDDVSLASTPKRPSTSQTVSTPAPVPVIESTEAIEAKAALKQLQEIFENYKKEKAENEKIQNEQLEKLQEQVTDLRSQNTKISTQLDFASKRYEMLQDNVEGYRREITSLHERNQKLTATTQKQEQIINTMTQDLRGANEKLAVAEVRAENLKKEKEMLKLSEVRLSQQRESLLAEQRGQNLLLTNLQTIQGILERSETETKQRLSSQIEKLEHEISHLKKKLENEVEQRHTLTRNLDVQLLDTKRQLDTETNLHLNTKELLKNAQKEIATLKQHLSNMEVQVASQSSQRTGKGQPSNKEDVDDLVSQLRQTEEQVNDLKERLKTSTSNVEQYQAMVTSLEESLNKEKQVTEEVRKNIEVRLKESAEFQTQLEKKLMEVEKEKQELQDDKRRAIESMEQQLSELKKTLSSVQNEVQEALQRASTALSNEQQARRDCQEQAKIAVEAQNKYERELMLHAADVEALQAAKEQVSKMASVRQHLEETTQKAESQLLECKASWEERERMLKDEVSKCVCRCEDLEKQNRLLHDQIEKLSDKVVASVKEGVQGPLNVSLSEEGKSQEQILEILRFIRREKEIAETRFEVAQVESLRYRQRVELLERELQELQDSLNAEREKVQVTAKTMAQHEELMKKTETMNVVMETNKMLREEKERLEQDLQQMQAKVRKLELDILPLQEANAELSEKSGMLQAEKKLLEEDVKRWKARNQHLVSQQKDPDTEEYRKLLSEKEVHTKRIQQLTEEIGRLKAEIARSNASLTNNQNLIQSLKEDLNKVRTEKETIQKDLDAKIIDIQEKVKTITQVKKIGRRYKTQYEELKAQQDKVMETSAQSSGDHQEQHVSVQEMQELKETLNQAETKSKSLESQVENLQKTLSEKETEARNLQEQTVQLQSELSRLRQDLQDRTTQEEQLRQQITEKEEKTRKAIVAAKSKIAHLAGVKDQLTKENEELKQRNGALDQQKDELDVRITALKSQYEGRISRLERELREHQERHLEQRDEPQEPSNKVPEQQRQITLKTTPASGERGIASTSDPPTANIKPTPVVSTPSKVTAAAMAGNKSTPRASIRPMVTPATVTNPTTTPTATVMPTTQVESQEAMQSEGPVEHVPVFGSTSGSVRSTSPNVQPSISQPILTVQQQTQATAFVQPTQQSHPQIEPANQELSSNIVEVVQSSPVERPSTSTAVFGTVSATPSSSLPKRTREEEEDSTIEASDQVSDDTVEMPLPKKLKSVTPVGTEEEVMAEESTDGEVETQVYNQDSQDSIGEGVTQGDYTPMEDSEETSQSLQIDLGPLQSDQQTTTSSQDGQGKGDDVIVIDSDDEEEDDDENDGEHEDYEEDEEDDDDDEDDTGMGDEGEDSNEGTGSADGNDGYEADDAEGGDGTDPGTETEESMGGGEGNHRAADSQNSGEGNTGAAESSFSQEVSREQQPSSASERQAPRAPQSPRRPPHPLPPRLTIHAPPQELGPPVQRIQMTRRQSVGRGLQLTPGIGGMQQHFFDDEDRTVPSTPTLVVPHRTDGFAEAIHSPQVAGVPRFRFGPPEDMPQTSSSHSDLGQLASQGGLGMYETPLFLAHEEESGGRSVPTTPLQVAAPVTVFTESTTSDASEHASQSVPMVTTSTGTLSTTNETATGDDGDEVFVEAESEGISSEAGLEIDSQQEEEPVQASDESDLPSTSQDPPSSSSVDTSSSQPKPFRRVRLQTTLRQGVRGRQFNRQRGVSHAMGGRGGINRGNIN
active: [13] 0.297
inactive: [1] -0.001 | [2] 0.023 | [3] -0.069 | [4] -0.047 | Nexturastat A -0.048 | vemurafenib 0.031 | [5] 0.012 | [6] 0.003 | givinostat -0.08 | barasertib 0 | [7] 0.095 | volasertib -0.034 | [8] -0.018 | epoxomicin 0 | [9] 0.055 | [10] 0.067 | [11] -0.03 | rosiglitazone -0.02 | [12] -0.005

TMEM173 (UniProt Q86WV6)
active: [13] 0.293
inactive: [1] -0.037 | [2] -0.01 | [3] -0.043 | [4] -0.008 | Nexturastat A -0.212 | vemurafenib 0.056 | [5] -0.043 | [6] -0.008 | givinostat -0.076 | barasertib 0.055 | [7] 0.219 | volasertib 0.156 | [8] 0.086 | epoxomicin 0.026 | [9] 0.021 | [10] -0.017 | [11] 0.032 | rosiglitazone 0.044 | [12] -0.049
